Bioassay records (PubChem)
The list is not random: actives were taken first. Their share in the collection is about 5.4%.
APOBEC3G inh – blocks human APOBEC3G single-stranded DNA deamination | Q9HC16 | inhibition, % at 20 µM | hit rate 0.28% among 330,000 | recombinant A3G, ssDNA deamination FAM/TAMRA fluorescence;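 active means inhibition of at least 40% at 20 µM, with no more than 30% in the related APOBEC3A deaminase screen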;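 further: plate controls were DMSO wells with A3G for no effect and wells lacking A3G enzyme for full effect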
A3A deaminase – inhibitors of human APOBEC3A DNA deaminase; hit rate 0.41% among 330,000; P31941; AID 493011; inhibition, % at 20 µM; recombinant A3A, FAM/TAMRA ssDNA deamination fluorescence;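 active means at least 40% inhibition at 20 µM here, with at most 30% in a related deaminase screen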;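 further: plate controls were A3A with DMSO for no effect and wells lacking A3A enzyme for full effect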
Target sequence (P31941 whole entry, looked up): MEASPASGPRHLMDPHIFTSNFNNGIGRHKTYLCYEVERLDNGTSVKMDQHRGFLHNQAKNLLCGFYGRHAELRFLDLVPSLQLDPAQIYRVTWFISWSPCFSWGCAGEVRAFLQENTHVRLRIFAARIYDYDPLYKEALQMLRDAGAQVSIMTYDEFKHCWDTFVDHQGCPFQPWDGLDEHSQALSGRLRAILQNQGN
ALR H2O2 inh – inhibitors of human sulfhydryl oxidase ALR; P55789; purified ALR, DTT oxidation, H2O2 HRP-luminol luminescence; inhibition, % (concentration not given with the values); hit rate 3.8% among 290,000;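 active means mean replicate inhibition above about 79%, with every replicate also reaching it, limit read from the data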
Target sequence (P55789 whole entry, looked up): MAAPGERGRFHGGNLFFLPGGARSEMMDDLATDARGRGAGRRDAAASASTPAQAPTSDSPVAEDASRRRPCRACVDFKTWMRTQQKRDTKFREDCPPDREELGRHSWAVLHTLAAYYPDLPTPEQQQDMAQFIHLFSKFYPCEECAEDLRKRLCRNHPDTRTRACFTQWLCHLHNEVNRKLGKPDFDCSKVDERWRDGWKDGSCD
aDG glyco act – increases alpha dystroglycan glycosylation; Pro5-aDG cells, alpha-DG glycosylation AlphaScreen (IIH6); 0% Pro5, 100% B10-LARGE cell signal; activation, % at 10 µM; hit rate 0.22% among 360,000; AID 624168;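 active means activation of at least 8% versus controls, or a plate z-score of at least 8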;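 further: Pro5 are CHO cells carrying HIG-tagged alpha-DG that lacks glycosylation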
PHOSPHO1 block – inhibitors of human PHOSPHO1 phosphatase | inhibition, % at 13.3 µM | recombinant PHOSPHO1, absorbance phosphatase assay | Q8TCT1 | hit rate 1.1% among 290,000 | AID 1565; in the data active means inhibition above about 60%
rCAG binder – binds r(CAG) RNA repeats; r(CAG) RNA repeat, TO-PRO-1 dye displacement fluorescence; inhibition, % at 3 µM; hit rate 1.3% among 370,000; AID 651821;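 active means inhibition above the plate cutoff, the mean of all test compounds on that plate plus 3 SD, cut at about 35% in these data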;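 further: 0% = DMSO alone and 100% = 100 µM mitoxantrone as full dye displacement; higher means more dye released from RNA so lower well fluorescence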
rCAG bind conf – r(CAG) RNA repeat binding, confirmation. shares compounds with rCAG binder. TO-PRO-1 dye displacement fluorescence. hit rate 70% among 4,300. inhibition, % at 3 µM. AID 652065;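 active means inhibition above a per-plate cutoff, the mean inhibition of sample wells plus 3 SD, cut at about 35% in these data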;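 further: loss of TO-PRO-1 fluorescence as compound displaces dye from 1x1 AA loop RNA; 0% = DMSO only wells and 100% = 100 µM mitoxantrone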
dCAG dye counter – counter-screen for rCAG RNA binders: DNA CAG dye complex inhibitors; d(CAG) DNA oligo TO-PRO-1 dye displacement, fluorescence; shares compounds with rCAG binder; AID 652068; hit rate 94% among 4,300; inhibition, % at 3 µM;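 active means inhibition above its plate's cutoff, the mean test-well inhibition plus 3 SD, cut at about 4.8% in these data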;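 further: 0% = DNA dye mix with DMSO and 100% = 100 µM mitoxantrone; hits displace the dye from DNA and so lower well fluorescence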
dCAG dye DR – disrupts DNA CAG TO-PRO-1 complex in dose response. shares compounds with rCAG binder. DNA CAG/GTC duplex TO-PRO-1 dye displacement fluorescence. IC50, µM. hit rate 20% among 250; in the data active means IC50 below about 10 µM
* hit, by the source's call; i = inactive; u = inconclusive; x = not tested or not shown.

SMILES	APOBEC3G inh	A3A deaminase	ALR H2O2 inh	aDG glyco act	PHOSPHO1 block	rCAG binder	rCAG bind conf	dCAG dye counter	others
CCOc1ccc(NC(=O)Nc2nc(SCC)ns2)cc1	-4	-2	x	0	x	65*	31	18*
COc1cc(C(=O)NCCCc2nc3ccccc3n2Cc2cc(C)ccc2C)cc(OC)c1OC	-1	-1	-11	0	-6	1	x	x
CC(/C=N/n1c(-c2ccc(Cl)cc2)n[nH]c1=S)=C\c1ccco1	9	13	47	0	-25	39*	39*	12*
COC(=O)[C@]12C[C@H](CC(=O)NCCCN3CCCC3=O)C(=O)N(Cc3cccc4ccccc34)C1=C[C@H](C(C)C)O[C@@H]2C1CC1	x	x	x	x	x	5	x	x
COC(=O)C1=C(C)N(Cc2cccc(C(F)(F)F)c2)C(=NCC2CC2)NC1c1cccc(F)c1 (configuration not stated)	x	x	x	x	x	7	x	x
COC(=O)[C@]1(C#N)CC(=O)N(CC(C)C)[C@@H]1c1ccccc1	x	x	x	x	x	-1	x	x
Cc1nc(CSc2nsc(/C=C/N(C)C)c2C#N)cs1	x	x	x	0	-28	57*	25	13*
CCOc1ccc(-n2c(SCC(=O)Nc3ccc4cn[nH]c4c3)nnc2-c2ccc(C(C)(C)C)cc2)cc1	x	x	x	x	x	12	x	x
O=C(O)CCN1C(=O)/C(=C\c2cccc(Oc3ccccc3)c2)SC1=S	-1	0	x	0	20	62*	78*	35*
O=C(/C=C/c1ccc(O)c([N+](=O)[O-])c1)c1ccc2ccccc2c1	-6	-1	0	0	32	42*	78*	39*
COC(=O)c1cc(-c2cccs2)c(=O)n2c1CCC2	x	x	x	x	x	5	x	x
CC1CN(S(=O)(=O)c2ccc(C(=O)Nc3ccc(S(=O)(=O)Nc4nccs4)cc3)cc2)CC(C)O1 (configuration not stated)	-12	-3	0	0	7	57*	65*	19*
COc1ccc(NC(=O)Nc2nc(C(N)Cc3ccc(C(F)(F)F)cc3)cs2)cc1 (configuration not stated)	x	x	x	-1	x	37*	17	2
CC(C)(C)c1ccc(C(=O)NCCC(=O)Nc2ccc(S(=O)(=O)Nc3nccs3)cc2)cc1	-7	-3	x	0	x	57*	54*	20*
COc1ccc(C(=O)/C=C/c2ccc(OCc3ccccc3)cc2)cc1CSCC(=O)O	-4	-1	99*	0	-21	57*	78*	36*
CN1Cc2c(N3CCOCC3)nc3sc(C(=O)c4ccccc4)c(N)c3c2CC1(C)C	0	-3	-17	0	28	1	x	x
O=C(CSCc1ccccc1)NNC(=S)Nc1cccc(Cl)c1Cl	0	-5	12	3	37	58*	65*	26*
O=C(O)c1cc(N2N=C(C(F)(F)F)/C(=C/C=C/c3ccco3)C2=O)ccc1Cl	x	x	x	0	-17	89*	93*	76*
CN1c2ccc(C#CC3CC3)cc2[C@@H]2[C@@H](CCN2C(=O)C2CCOCC2)[C@H]1CO	x	x	x	x	x	10	x	x
Cc1cc(/C=N/n2c(COc3ccccc3)nc3ccccc3c2=O)c(O)c([N+](=O)[O-])c1	-7	1	-4	0	-17	66*	63*	27*
CC(C)(C)C(=O)/C(=C/c1ccc(Cl)cc1)n1cncn1	-3	3	1	0	31	2	x	x
O=C(COCc1ccccc1)NC1CCCCN(Cc2ccc(Cl)cc2)C1=O (configuration not stated)	x	x	x	x	x	2	x	x
CCC(Sc1nc2ccsc2c(=O)n1Cc1ccc(C(=O)O)cc1)C(=O)Nc1ccc(Cl)cc1 (configuration not stated)	x	x	x	0	x	72*	70*	34*	dCAG dye DR=i
COc1ccc(S[C@]2(C(=O)N3CCCC3)CC(=O)N(C(=O)/C=C/c3ccccc3)[C@@H]2c2ccc(OC)cc2)cc1	x	x	x	x	x	13	x	x
CCN1/C(=C/c2ccc3cc(C)cc(C)c3[n+]2CC)Sc2cc(C)ccc21	x	x	x	2	-100	-16	x	x
SMILES	APOBEC3G inh	A3A deaminase	ALR H2O2 inh	aDG glyco act	PHOSPHO1 block	rCAG binder	rCAG bind conf	dCAG dye counter	others
COc1ccc(C(=O)CSc2nnc3ccccn23)cc1OC	-5	-3	x	0	6	-4	x	x
COC(=O)c1c(NC(=O)/C=C/C(=O)O)sc(C)c1-c1ccc(C)c(C)c1	1	0	x	0	4	37*	36*	9.1*
CN1C[C@@H]2[C@@H]3C(=O)N(Cc4ccccc4)C(=O)[C@@H]3[C@](Cc3ccccc3)(C1=O)N2C(=O)c1ccc(F)cc1	x	x	x	0	x	-6	x	x
Cc1ccc(C(=O)Nc2ccccc2C(=O)O)cc1NC(=O)COc1c(C)cccc1C	-11	0	2	1	21	33	x	x
Cc1cccc2sc(NNC(=O)c3ccc(S(=O)(=O)N4CCCC(C)C4)cc3)nc12 (configuration not stated)	x	x	x	0	-11	53*	45*	19*
O=C(Nc1ccn(Cc2ccc(Cl)cc2)n1)c1ccccc1	-1	-1	x	0	-22	-2	x	x
CCN(CC)c1ccc(/C=C2/C(=O)c3ccc(C(=O)O)cc3C2=O)cc1	x	x	98*	0	6	55*	82*	48*
c1cn2c(Nc3ccc4c(c3)OCCO4)c(-c3ccc(N4CCOCC4)cc3)nc2cn1	-1	1	u	0	27	1	x	x
O=C(O)c1ccc(N/N=C/c2ccc(-c3cccc(Cl)c3)o2)cc1	-3	4	x	0	23	63*	50*	16*
CCCCOc1ccc(S(=O)(=O)NC(=O)C2(C)CCN2C(=O)Cc2ccccc2Cl)cc1 (configuration not stated)	x	x	x	0	x	44*	38*	9.1*
COn1c2c(c3c4no[n+]([O-])c4ccc31)CCCC2	-7	-2	6	0	9	0	x	x
CC1(C(=O)NS(=O)(=O)c2ccc(Cl)s2)CCN1C(=O)C1(c2ccc(Cl)cc2)CC1 (configuration not stated)	x	x	x	0	x	54*	49*	14*
Fc1ccc(-c2nc3ccc(Br)cn3c2Cc2cccc(F)c2)cc1	x	x	x	0	x	48*	34	9.0*
O=C(NNC(=O)c1cccs1)c1ccc(Cl)c(S(=O)(=O)N2CCCC2)c1	-4	1	8	0	x	3	x	x
O=C(O)c1ccc(N/N=C/c2ccc(C(F)(F)F)cc2)cc1	-2	1	x	0	12	19	x	x
